From PubChem
Compounds with a hit are over-represented: about 9.2% of the library has one in this group of screens.
HTT aggregate: reduces HttQ103-GFP aggregates in PC12 cells. PC12 HttQ103-GFP aggregates, Acumen cytometry, 40 h. Potency, µM (doses to about 46.1 µM), inactives show at the top dose activity change, negative = inhibition, hits mostly inhibitors. 220,000 compounds, 1.1% hits. AID 1688; active means well fitted curve in the direction sought with a large enough effect; inconclusive means small, poorly fitted or top-dose-only effect, or another doubt; inactive means no such curve, though single readings can be large; an effect the other way counts as inactive or inconclusive; further: on the % scale 0 is the no-effect control and ±100 the full control effect; nearly all actives have a fitted effect of over 60% in size
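Huntingtin Q103 exon 1–GFP aggregates in induced PC12 cells (100 nM tebufenozide) were quantified by cytometry from lysates, with compounds dosed in titration.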
ALDH1A1 block: ALDH1A1 (human) enzyme inhibition | AID 1030 | Purified ALDH1A1, NADH fluorescence, propionaldehyde substrate | P00352 | Potency, µM (doses to about 75.3 µM), inactives show at the highest dose activity, negative = inhibition, hits mostly inhibitors | 220,000 compounds, 7.3% hits;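 further: plate controls were no enzyme wells and a reference inhibitor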
Target sequence (P00352 whole entry, looked up): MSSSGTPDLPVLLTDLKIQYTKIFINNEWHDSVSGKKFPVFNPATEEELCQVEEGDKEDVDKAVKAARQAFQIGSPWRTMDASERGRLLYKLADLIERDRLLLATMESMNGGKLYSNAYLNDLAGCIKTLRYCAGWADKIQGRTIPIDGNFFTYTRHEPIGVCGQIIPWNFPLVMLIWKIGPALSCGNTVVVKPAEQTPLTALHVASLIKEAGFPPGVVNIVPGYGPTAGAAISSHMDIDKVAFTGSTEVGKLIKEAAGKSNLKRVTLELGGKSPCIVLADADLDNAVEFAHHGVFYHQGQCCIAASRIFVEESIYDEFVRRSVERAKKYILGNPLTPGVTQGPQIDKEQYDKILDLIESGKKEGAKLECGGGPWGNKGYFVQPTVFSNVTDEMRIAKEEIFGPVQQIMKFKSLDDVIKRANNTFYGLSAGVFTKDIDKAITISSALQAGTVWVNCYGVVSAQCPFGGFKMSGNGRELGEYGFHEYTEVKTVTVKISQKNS
HPGD block: inhibitors of human 15-hydroxyprostaglandin dehydrogenase (HPGD); AID 894; purified HPGD, NADH fluorescence kinetic, PGE2 substrate; 150,000 compounds, 4.3% hits; Potency, µM, without a hit: at the highest dose activity change, negative = inhibition, most hits filed as inhibitors; further: on the % scale 0 is the no-effect control and ±100 the full control effect
Target sequence (P15428 whole entry, looked up): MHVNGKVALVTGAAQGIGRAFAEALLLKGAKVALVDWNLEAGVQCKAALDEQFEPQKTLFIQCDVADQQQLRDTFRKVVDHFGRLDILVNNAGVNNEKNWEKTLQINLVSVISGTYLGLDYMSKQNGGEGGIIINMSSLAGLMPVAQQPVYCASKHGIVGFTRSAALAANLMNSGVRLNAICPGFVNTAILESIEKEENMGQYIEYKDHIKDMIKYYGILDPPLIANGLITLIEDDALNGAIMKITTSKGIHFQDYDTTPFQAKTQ
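20 nM HPGD preincubated 15 min at room temperature with compound in 50 mM Tris-HCl pH 8, 0.01% Tween 20. Started with 1 mM NAD+ and 30 uM prostaglandin E2; NADH fluorescence (360/450 nm) read 5 times over 30-s intervals, last minus first.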
HTT ATP protect: protects HTT-Q103 PC12 cells, measured by ATP; PC12 HTT-Q103 induced, cytoprotection, ATP luminescence, 40 h; Potency, µM (highest dose often 56.4 µM), for inactives: cytoprotection (ATP increase), usual class: activators; 230,000 compounds, 0.14% hits; AID 1471; active means well fitted curve in the direction sought with a large enough effect; inconclusive means small, poorly fitted or top-dose-only effect, or another doubt; inactive means no such curve, though single readings can be large; an effect the other way counts as inactive or inconclusive; further: % of control where 0% means no effect; nearly all actives have a fitted effect of over 45% in size
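Rat PC12, Q103 Htt exon1-GFP fusion, ecdysone promoter; tebufenozide inducer 100 nM final; compound titration; qHTS, 1500 cells/well; ATPlite luminescent read.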
JMJD2E inh: blocks human JMJD2E demethylase activity | 230,000 compounds, 1.6% hits | Potency, µM (series often up to 57.1 µM), without a hit: at the highest dose activity change, negative = inhibition, hits mostly inhibitors | AID 2147 | JMJD2E catalytic domain, FDH-coupled NADH fluorescence (FDH is formaldehyde dehydrogenase);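 further: 0% = wells with enzyme and -100% = buffer wells without enzyme; nearly all actives have a fitted effect of over 50% in size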
LMNA splice mod: LMNA splicing modulation; HeLa LMNA splicing GFP/RFP minigene ratio, 48 h; Potency, µM (doses to about 46.1 µM), inactives show at the top dose ratio change, negative = inhibition, hits mostly inhibitors; 200,000 compounds, 0.01% hits; active means well fitted inhibition curve with a large enough effect in the signal ratio, with a control signal flat, not every such curve was filed as active; inconclusive means small, poorly fitted or top-dose-only effect, or effect the other way, or a change in a side signal; the % refers to the signal ratio; further: on the % scale 0 is the no-effect control and ±100 the full control effect
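S3 HeLa cells stably expressing lamin A-EGFP splicing minigene plus DsRed2, 600 cells/well, 48 h compound exposure at 37C. Laser-scanning cytometry; analysed as GFP (500-530 nm)/RFP (575-640 nm) total intensity ratio; 0.5% DMSO vehicle.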
Active calls of the source: *; [ ] = remark or other dose. Unless noted, the call rests on the fitted dose curve; in most records, active means well fitted inhibition curve with a large enough effect (not every such curve was filed as active); inconclusive means small, poorly fitted or top-dose-only effect, or another doubt; inactive means no such curve, though single readings can be large or run the other way. Potency means the concentration at half of the fitted maximal effect.

Results for CC(=Nc1ccc2c(c1)nc(CO)n2C)C1=C(O)CC(C)(C)CC1=O ?
HTT aggregate: 13%; ALDH1A1 block: inconclusive; HPGD block: 3.5µM*; HTT ATP protect: 3%[10 µM]; JMJD2E inh: -26%; LMNA splice mod: 1%

What do the screens show for `COc1ccc(NC(=S)NNC(=O)c2ccccc2OC(F)F)cc1`?
HTT aggregate: -20%; ALDH1A1 block: -3%; HPGD block: -18%; HTT ATP protect: 3%; JMJD2E inh: 9%; LMNA splice mod: -21%

What do the screens show for `O=C(CSc1n[nH]c(-c2cccs2)n1)NCc1cccs1`?
HTT aggregate: -5%; ALDH1A1 block: 24%; HPGD block: 18µM*; HTT ATP protect: -21%[10 µM]; JMJD2E inh: 3%; LMNA splice mod: 12%

Results for CCOc1ccc2oc(C(=O)NCC(C)(C)CN(C)C)c(C)c2c1 ?
HTT aggregate: 13%; ALDH1A1 block: inconclusive; HTT ATP protect: -49%; JMJD2E inh: inconclusive; LMNA splice mod: -12%[46 µM]

What do the screens show for `CCOC(=O)N1CCN(C(=O)CSc2ccccc2)CC1`?
HTT aggregate: -2%; ALDH1A1 block: inconclusive; HPGD block: 10µM*; HTT ATP protect: -4%; JMJD2E inh: 2%; LMNA splice mod: 8%

How did Clc1ccc(-c2nnnn2-c2ccc(Cl)cc2)cc1 do in these assays?
HTT aggregate: 2%[9.22 µM]; HTT ATP protect: 2%[10 µM]; JMJD2E inh: -2%

How did CC1(C)Cc2nc3sc4c(=O)[nH]cnc4c3cc2CS1 do in these assays?
HTT aggregate: 9%; ALDH1A1 block: 14µM*; HPGD block: inconclusive; HTT ATP protect: -18%; JMJD2E inh: inconclusive; LMNA splice mod: -4%

What do the screens show for `O=S(=O)(c1ccccc1)c1nc(-c2ccco2)oc1NCc1ccco1`?
HTT aggregate: -11%; ALDH1A1 block: -6%; HPGD block: 1%; HTT ATP protect: -12%[0.074 µM]; JMJD2E inh: -8%; LMNA splice mod: 13%

How did O=C(CSc1nnnn1-c1cccc2c1CCCC2)N1CCOCC1 do in these assays?
HTT aggregate: 2%; ALDH1A1 block: 7.9µM*; HPGD block: inconclusive; HTT ATP protect: -8%[10 µM]; JMJD2E inh: 3%; LMNA splice mod: inconclusive

Results for S=C(Nc1ccc2c(c1)OCCO2)Nc1ccc2c(c1)OCO2 ?
HTT aggregate: -9%; ALDH1A1 block: 22µM*; JMJD2E inh: -10%

How did COc1ccc(CN(C(=O)/C=C/c2ccco2)C2CCS(=O)(=O)C2)cc1 (centres undefined) do in these assays?
HTT aggregate: 7%[9.22 µM]; ALDH1A1 block: 14µM*; HTT ATP protect: 8%[10 µM]; JMJD2E inh: 1%

Results for COc1ccccc1/C=C/C1C(C(=O)OCC(C)C)=C(C)N=C2SCCC(=O)N21 (centres undefined) ?
HTT aggregate: -13%; ALDH1A1 block: 22µM*; HTT ATP protect: -33%; JMJD2E inh: -8%

Results for O=c1ccn(C2OC(COP(=O)(O)OP(=O)(O)OP(=O)(O)O)C(O)C2O)c(=O)[nH]1 (centres undefined) ?
ALDH1A1 block: -1%; HPGD block: -9%; JMJD2E inh: -14%; LMNA splice mod: -1%

Results for ONC(=Nc1cccc(C(F)(F)F)c1)c1cccnc1 ?
HTT aggregate: 8%[9.22 µM]; ALDH1A1 block: 10%; HTT ATP protect: 11%[10 µM]; JMJD2E inh: 1%

How did O=S(=O)(Nc1ccc(-c2csc(-c3ccccc3)n2)cc1)c1ccccc1 do in these assays?
HTT aggregate: -14%; ALDH1A1 block: 0%; HPGD block: -27%; HTT ATP protect: 17%[10 µM]; JMJD2E inh: inconclusive; LMNA splice mod: inconclusive

How did O=C(c1cccc(F)c1)N1CCC2(CC1)CCN(c1ccccn1)CC2 do in these assays?
ALDH1A1 block: inconclusive; HPGD block: inconclusive; HTT ATP protect: 10%

How did OCCN(CCO)c1ncnc2nc[nH]c12 do in these assays?
ALDH1A1 block: 17%[13.5 µM]; HPGD block: -12%; HTT ATP protect: -5%[10 µM]

Results for CC(C)NC(=O)c1onc(CSc2ccc(C(C)C)cc2)c1C(=O)O ?
HTT aggregate: inconclusive; ALDH1A1 block: inconclusive; HPGD block: 22µM*; HTT ATP protect: -22%; JMJD2E inh: 8%; LMNA splice mod: inconclusive

Results for O=[N+]([O-])c1ccc(N2CCN(S(=O)(=O)c3ccccc3)CC2)cc1NCC1CCCO1 (centres undefined) ?
HTT aggregate: 11%; ALDH1A1 block: 0%; HPGD block: -1%; HTT ATP protect: 25%[10 µM]; JMJD2E inh: 6%; LMNA splice mod: -4%

How did Oc1ccc(NCc2cccc(OCc3ccccc3)c2)cc1 do in these assays?
HTT aggregate: -23%; ALDH1A1 block: inconclusive; HTT ATP protect: -34%; JMJD2E inh: 4.5µM*

How did COc1ccccc1N1CCN(c2ncnc3c2cnn3-c2cccc(Cl)c2)CC1 do in these assays?
LMNA splice mod: -4%[46 µM]

How did Cc1ccc(S(=O)(=O)Nc2ccc(O)c(Sc3ncn[nH]3)c2)cc1 do in these assays?
ALDH1A1 block: inconclusive; JMJD2E inh: -3%; LMNA splice mod: 16%[46 µM]

What do the screens show for `C#CCNC(=O)C1=C[C@H](c2coc3ccccc3c2=O)[C@@H](CCCO)[C@H](OCC)O1`?
HTT aggregate: 3%[9.22 µM]; ALDH1A1 block: inconclusive; HTT ATP protect: 1%[10 µM]; JMJD2E inh: 10%

What do the screens show for `CC(C)OC(=O)CN1C(=O)C(C)(C)Oc2ccc(C(=O)NC3CC3)cc21`?
HTT aggregate: 5%; ALDH1A1 block: 11µM*; HPGD block: -13%; HTT ATP protect: 1%[10 µM]; JMJD2E inh: 13%; LMNA splice mod: 3%

Results for COc1ccc(N2CCN(S(=O)(=O)CCNC(=O)COc3cccc(OC)c3)CC2)cc1 ?
LMNA splice mod: 5%[46 µM]

Results for CCOC(=O)/C(C#N)=C/c1cc2ccccc2nc1N1CCOCC1 ?
HTT aggregate: -19%; ALDH1A1 block: 25µM*; HPGD block: -15%; HTT ATP protect: 43%[10 µM]; JMJD2E inh: 3%; LMNA splice mod: 3%

Results for O=C(NC1CCCCC1)C(=S)NCCc1ccccc1 ?
HTT aggregate: -4%; ALDH1A1 block: 18µM*; JMJD2E inh: 1%; LMNA splice mod: -3%[46 µM]

How did CCc1ccccc1NC(=S)NCC1CCN(c2ccc(OC)cc2)C1 (centres undefined) do in these assays?
HTT aggregate: -10%[9.22 µM]; HTT ATP protect: -4%[10 µM]; JMJD2E inh: -22%

What do the screens show for `O=C1CCCC2CCCCN12` (centres undefined)?
ALDH1A1 block: 0%[186 µM]; HPGD block: 0%; HTT ATP protect: -28%[150 µM]
